# Laboratory results as given in ChEMBL document CHEMBL1201862, “PubChem BioAssay data set” (2004).
# The campaign covered roughly 130,000 compounds. About 1,200 (0.92%) were called active. About 3% were inconclusive and are not listed. This is one part of a sample in which actives are shown more often than they occur. The calls are words filed in the database; no cut-off is given here.
# Molecular target: Cellular tumor antigen p53 (Homo sapiens) (UniProt P04637)
# Assay: qHTS Screen for Compounds that Selectively Target Cancer Cells with p53 Mutations: Cytotoxicity of p53ts Cells at the Permissive Temperature. [Related pubchem assays: 902 ]
# Assay type: functional
# Sequence of Cellular tumor antigen p53 (Homo sapiens) (P04637 whole entry, looked up): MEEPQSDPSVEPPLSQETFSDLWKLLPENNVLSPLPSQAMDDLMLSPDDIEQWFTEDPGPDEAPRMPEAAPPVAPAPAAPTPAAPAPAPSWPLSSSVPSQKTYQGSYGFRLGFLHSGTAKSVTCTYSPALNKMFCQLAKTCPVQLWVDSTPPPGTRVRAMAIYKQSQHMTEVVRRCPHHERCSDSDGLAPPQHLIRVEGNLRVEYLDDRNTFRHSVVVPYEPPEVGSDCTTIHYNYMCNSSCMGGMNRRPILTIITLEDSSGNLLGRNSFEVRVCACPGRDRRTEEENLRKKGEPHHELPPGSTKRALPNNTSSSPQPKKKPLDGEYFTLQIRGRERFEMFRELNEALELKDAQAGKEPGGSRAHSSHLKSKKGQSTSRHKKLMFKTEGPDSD
row,SMILES,Potency
1,COc1ccccc1/C=C/C(=O)c1cccs1,10 µM (active)
2,O=C(/C=C/c1ccc(Cl)cc1)c1cccs1,15.8 µM (active)
